# Test results published in PubChem BioAssay AID449762 (Southern Research Specialized Biocontainment Screening …, 2010).
# In all, about 330,000 compounds went through this assay and about 1,900 (0.58%) were called active. Inconclusive results (about 4%) are left out. Cut-off read from the data, not from the text of the source: inconclusive = inhibition above about 70% without an active follow-up result; inactive = below that. These entries were drawn from the full list. Results with a measured potency or affinity are listed apart.
# Experiment: M. tuberculosis growth inhibition, HTS (AID 449762);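 note: bacterial growth assessed after seven days of incubation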
# Conditions: M. tuberculosis H37Rv growth inhibition, 7H9 media; at 25 µM; active compounds read high
row,SMILES,inhibition
1,CN1C(=O)c2ccccc2N(C)C1c1cccc(O)c1 (stereo not drawn),0.25% (inactive)
2,O=C(CN1C(=O)c2cccc3cccc1c23)NCc1ccccn1,-1.94% (inactive)
3,COc1ccc(S(=O)(=O)Nc2cccc(S(=O)(=O)N3CCCC3)c2)cc1OC,-4.75% (inactive)
4,CCOC(=O)CCCNC(=O)COC(=O)c1ccc(O)cc1,-6.12% (inactive)
5,CCOC(=O)CCCNC(=O)COC(=O)c1cc(C)cc(C)c1,-0.59% (inactive)
6,COc1cc(NS(=O)(=O)c2c(C)[nH]c(C)c2C(=O)N2CCCCC2)cc(OC)c1OC,7.96% (inactive)
7,COc1ccccc1C(=O)N/C(N)=N/c1nc2ccccc2o1,0.95% (inactive)
8,O=C(NC(=Nc1nc2ccccc2o1)NC(=O)c1ccccc1)c1ccccc1,3.54% (inactive)
9,CCC(=O)N(Cc1ccco1)Cc1cc2cc3c(cc2[nH]c1=O)OCO3,3.54% (inactive)
10,S=C(NCCc1ccccc1)N1CCN(C23CC4CC(CC(C4)C2)C3)CC1,7.41% (inactive)
11,CCN1CCN(C2CCCCC2NS(=O)(=O)c2ccccc2)CC1 (stereo not drawn),-5.99% (inactive)
12,Cc1c(C(=O)Nc2nc3ccccc3[nH]2)oc2ccc(Br)cc12,64.1% (inactive)
13,COc1ccc2oc(C(=O)Nc3nc4ccccc4[nH]3)c(C)c2c1,25.6% (inactive)
14,CCC(C)(C)NC(=O)Cn1c(-c2ccc(C)cc2)noc1=O,-4.07% (inactive)
15,Cc1ccc(C(=O)Cn2c(-c3ccccc3)noc2=O)cc1,2.22% (inactive)
16,Cn1ccc(-c2ccccc2)c(C#N)c1=O,-0.87% (inactive)
17,Cc1ccc2nc(SCC(=O)NCC3CCCO3)c(C#N)cc2c1 (stereo not drawn),9.97% (inactive)
18,Clc1ccccc1OCCCCn1ccnc1,-6.48% (inactive)
19,Cc1ccccc1OCCCCCn1ccnc1,-16.2% (inactive)
20,COc1ccccc1NC(=O)C(C)OC(=O)/C(=C/c1ccccc1)NC(C)=O (stereo not drawn),5.35% (inactive)
21,O=C(Nc1ccc2c(c1)OCO2)c1ccc(Br)s1,65% (inactive)

row,SMILES,inhibition
1,O=C(Nc1ccc2c(c1)OCO2)c1cccs1,-1.92% (inactive)
2,O=c1[nH]nc(-c2ccc(F)cc2)cc1Cc1ccccn1,1.36% (inactive)
3,CCC(C)(C)NC(=O)C(c1ccc(OC)cc1)N(C(=O)CCC(=O)Nc1cc(C)on1)c1ccccc1OC (stereo not drawn),-10.6% (inactive)
4,O=[N+]([O-])c1ccccc1/C=C/CN1CCCCC1,-9.58% (inactive)
5,O=C(Nc1ccn(Cc2c(F)c(F)c(F)c(F)c2F)n1)c1ccc(COc2ccccc2Cl)cc1,-14% (inactive)
6,O=C(Nc1ccn(Cc2c(F)c(F)cc(F)c2F)n1)c1ccc(COc2ccccc2Cl)cc1,0.39% (inactive)
7,CCCOC(=O)C1NC(=O)N2C(C(=O)OCCC)C(C)(C)S[C@H]12 (stereo partly drawn),-1.23% (inactive)
8,c1ccc(-c2ccc(SCc3cccnc3)nn2)nc1,-8.38% (inactive)
9,c1ccc(CSc2ccc(-c3ccccn3)nn2)nc1,7.58% (inactive)
10,CC(=O)c1ccc(NC(=O)C(C)Sc2nnc3ccccn23)cc1 (stereo not drawn),-6.02% (inactive)
11,C=CCn1c(O)c(N=Nc2ccccc2C)c2ccccc21,53.8% (inactive)
12,C=CCn1c(O)c(N=Nc2ccccc2)c2ccccc21,19.4% (inactive)
13,O=C(Nc1ccc(C(=O)N2CCCC2)cc1)Nc1ccc(Cl)cc1Cl,-2.35% (inactive)
14,CC(C)c1nc(NCCO)c2nnn(Cc3ccccc3)c2n1,-8.58% (inactive)
15,COc1ccc(-n2nc(C(=O)NCC(=O)Nc3cc(C)ccc3OC)c3ccccc3c2=O)c(OC)c1,12.5% (inactive)
16,c1ccc(Cn2c[n+](Cc3ccccc3)c3ccccc32)cc1,2.04% (inactive)
17,Cc1ccc(OCC(O)CN2CCN(c3ccc(C)cc3)CC2)cc1 (stereo not drawn),10.5% (inactive)
18,O=C(CCNC(=O)c1ccc([N+](=O)[O-])cc1)Nc1ccc(F)cc1F,17.9% (inactive)
19,CO/N=C/CC(=O)Nc1ccc(F)cc1F,-4.1% (inactive)
20,O=C(COC(=O)c1ccc(F)cc1F)NCc1ccc2c(c1)OCO2,2.2% (inactive)
21,C=CCOc1ccc(C2=NOC(C(=O)Nc3ccc4c(c3)OCCO4)C2)cc1OC (stereo not drawn),4.17% (inactive)

row,SMILES,inhibition
1,O=C(Nc1ccc2c(c1)OCCO2)C1CC(c2ccc(F)cc2)=NO1 (stereo not drawn),-3.61% (inactive)
2,COc1ccccc1-c1nnc2sc(C3CCCCC3)nn12,-3.09% (inactive)
3,COc1cccc(-c2nnc3sc(C4CCCCC4)nn23)c1,66.4% (inactive)
4,CC(CN1CCCC1)OC(=O)c1ccc(Cl)cc1Cl (stereo not drawn),4.38% (inactive)
5,CC(=O)c1ccc(N2CCN(C(=S)NCCCN(C)C)CC2)cc1,3.66% (inactive)
6,CCCCNC(=S)N1CCN(c2ccc(C(C)=O)cc2)CC1,7.05% (inactive)
7,COc1ccc(-c2sc(Nc3ccccc3)n[n+]2-c2ccc(F)cc2)c(C)c1C,1.59% (inactive)
8,CC(C)c1ccccc1NC(=O)CC1(CC(=O)O)CCCC1,-1.9% (inactive)
9,Cc1ccc(N2C(=O)[C@@H]3Cc4ccccc4CN3C2=O)cc1,1.44% (inactive)
10,O=[N+]([O-])c1c(C(Cl)Cl)nn(-c2ccccc2)c1N1CCCC1,-9.83% (inactive)
11,O=[N+]([O-])c1c(C(Cl)Cl)nn(-c2ccccc2)c1N1CCOCC1,5.81% (inactive)
12,Cc1cc(C)n(-c2ccc(C(=O)NCc3cccs3)cc2)n1,-8.74% (inactive)
13,COc1ccc(-c2cc(N)n(S(=O)(=O)c3ccc(C)cc3)n2)c(OC)c1,-6.16% (inactive)
14,Cc1ccc(-n2c(C)cc(/C=C3\SC(=O)NC3=O)c2C)cc1,7.2% (inactive)
15,Cc1cc(/C=C2\SC(=O)N(C)C2=O)c(C)n1-c1ccc(S(N)(=O)=O)cc1,-2.91% (inactive)
16,Nc1ccc(-c2cc(-c3ccc(N)cc3)nc(-c3ccccc3)n2)cc1,-2.43% (inactive)
17,COc1ccccc1N1CCN(C(c2cccs2)C(C)NC(=O)C(=O)N2CCCCC2)CC1 (stereo not drawn),3.15% (inactive)
18,Cc1cc(C(=O)Nc2c(C)nn(Cc3ccccc3Cl)c2C)no1,-4.86% (inactive)
19,Cc1ccc(S(=O)(=O)Oc2cccc(/C=N/Nc3ccc(C(=O)O)cc3)c2)cc1,20.9% (inactive)
20,O=C(Cc1cccs1)N1CCCC(c2nc3c(nnn3Cc3ccc(F)cc3)c(=O)[nH]2)C1 (stereo not drawn),-5.77% (inactive)
21,CC(C)(C)c1ccc(Cn2nnc3c(=O)[nH]c(C4CCCN(C(=O)c5cccs5)C4)nc32)cc1 (stereo not drawn),11.9% (inactive)
